Screens (PubChem BioAssay)
Shown are actives, neighbours in structure and some others; about 1.2% of the full set was active somewhere.
CCT chaperon mod – changes cytosolic chaperonin activity; purified chaperonin ATPase assay, HTRF ADP detection, 30 min; activity change, % (no concentration beside the values), hits read low; 0.3% of 360,000 active; in the data active = activity change below about -30%; note: % is set by controls: 0 for no effect and ±100 for the full control effect
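TRiC (40 or 20 nM final, by batch activity) in 30 mM Tris pH 7.4, 100 mM KCl, 5 mM MgCl2, 1 mM DTT was treated with compound at 76 uM single dose, then 10 uM ATP, 30 min at 37 °C. ADP was read by HTRF Transcreener.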
gsp agonist – activates gsp, the McCune-Albright syndrome mutation. Potency, µM (highest dose often 76.9 µM), for inactives: at the top dose activation (cAMP increase), most hits filed as activators. gsp mutant cells, cAMP HTRF, 30 min. 0.13% of 340,000 active; active = well fitted activation curve with a large enough effect; inconclusive = small, poorly fitted or top-dose-only effect, or another doubt; inactive = no such curve, though single readings can be large or run the other way; cell line not stated here;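 note: phosphodiesterase inhibitor Ro 20-1724 added with compounds to block cAMP breakdown; potency is the fitted concentration of half-maximal effect; nearly all actives have a fitted effect of over 60% in size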
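Cells in DMEM/10% FBS with G418 were pretreated with compounds in DMSO plus […] (300 uM stock) for 30 min at 37C. cAMP was measured by HTRF (cAMP-d2 plus anti-cAMP antibody-K) after 30 min at room temperature.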
uPA surface inh – cell surface uPA generation inhibition; AID 540303; 0.31% of 330,000 active; Potency, µM (doses to about 38.3 µM), inactives show at the top dose activity change, negative = inhibition, most hits filed as inhibitors; cell surface uPA generation assay, qHTS; active = well fitted inhibition curve with a large enough effect; inconclusive = small, poorly fitted or top-dose-only effect; inactive = no such curve, though single readings can be large or run the other way; tested in mouse RAW 264.7 cells; note: potency is the fitted concentration of half-maximal effect; % is set by controls: 0 for no effect and ±100 for the full control effect; nearly all actives have a fitted effect of over 55% in size
gsp antag – antagonists of gsp mutant (McCune-Albright syndrome) | 0.4% of 340,000 active | AID 624288 | Potency, µM (doses to about 76.9 µM), without a hit: top-dose activity change, negative = inhibition, actives largely listed as inhibitors | gsp-mutant cells, cAMP HTRF, 30 min; calls by dose curve; cell line not stated here;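 note: intracellular cAMP measured with PDE inhibitor Ro 20-1724 present during compound exposure; potency is the fitted concentration of half-maximal effect; % is set by controls: 0 for no effect and ±100 for the full control effect; nearly all actives have a fitted effect of over 65% in size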
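Cells, 2000/well, grown 16–24 h in DMEM 10% FBS with 0.5 mg/ml G418, then compounds plus […] (300 uM addition stock), 30 min at 37C. cAMP read by HTRF (cAMP-d2 and anti-cAMP antibody-K in lysis buffer) after 30 min RT.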
TSHR antag – blocks TSH signaling through the human TSH receptor; 0.2% of 330,000 active; TSHR-expressing cells, TSH-stimulated cAMP HTRF, 2 h; hits give low values; P16473; activity change, negative = inhibition, % at 11.5 µM;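 active = activity change below a set negative limit, meaning inhibition stronger than a set level, cut at about -70% in these data; inconclusive = activity change between two set negative limits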; note: % is set by controls: 0 for no effect and ±100 for the full control effect
Target sequence (P16473 whole entry, looked up): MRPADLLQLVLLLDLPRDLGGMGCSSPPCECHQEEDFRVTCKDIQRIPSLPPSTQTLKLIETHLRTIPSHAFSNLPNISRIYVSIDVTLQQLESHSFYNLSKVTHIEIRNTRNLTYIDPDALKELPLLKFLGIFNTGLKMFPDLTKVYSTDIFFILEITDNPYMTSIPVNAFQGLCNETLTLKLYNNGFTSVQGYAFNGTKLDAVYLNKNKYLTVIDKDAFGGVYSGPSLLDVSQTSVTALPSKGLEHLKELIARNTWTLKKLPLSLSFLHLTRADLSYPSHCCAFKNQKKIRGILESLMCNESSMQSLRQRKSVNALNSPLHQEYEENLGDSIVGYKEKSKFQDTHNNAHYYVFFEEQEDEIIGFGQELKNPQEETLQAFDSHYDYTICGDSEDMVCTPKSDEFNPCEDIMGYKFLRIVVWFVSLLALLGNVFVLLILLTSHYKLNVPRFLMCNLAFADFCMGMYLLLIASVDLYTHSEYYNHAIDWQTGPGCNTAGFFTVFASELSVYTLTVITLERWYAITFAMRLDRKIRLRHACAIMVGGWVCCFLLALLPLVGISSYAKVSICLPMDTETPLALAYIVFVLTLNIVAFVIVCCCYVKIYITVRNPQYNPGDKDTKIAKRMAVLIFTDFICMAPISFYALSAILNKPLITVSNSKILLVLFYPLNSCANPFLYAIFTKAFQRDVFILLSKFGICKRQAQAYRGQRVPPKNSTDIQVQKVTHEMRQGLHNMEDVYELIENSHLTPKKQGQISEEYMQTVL
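Antagonism was scored as loss of TSH-driven cAMP in TSHR cells, stimulated with 4nM TSH (EC80) for 2 hours at 37 deg C and detected by homogeneous HTRF competition immunoassay.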
Mm-Cpn inhibitor – blocks the Methanococcus maripaludis chaperonin Mm-Cpn; purified Mm-Cpn ATPase, ADP Transcreener TR-FRET; Potency, µM (series often up to 76.9 µM), inactives show at the highest dose activity, negative = inhibition, most hits filed as inhibitors; 0.031% of 330,000 active; active = well fitted inhibition curve with a large enough effect; inconclusive = small, poorly fitted or top-dose-only effect; note: potency is the fitted concentration of half-maximal effect; % is set by controls: 0 for no effect and ±100 for the full control effect; nearly all actives have a fitted effect of over 80% in size
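Purified archaeal chaperonin (25 nM final) was preincubated with compound for 10 min at 37°C, then ATP (10 uM final) was added for 30 min at 37°C in Tris pH 7.4/KCl/MgCl2/DTT buffer. ADP was quantified by HTRF Transcreener TR-FRET.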
Numbers without * were called inactive; ? = inconclusive; nt = not tested or not shown; [ ] = dose if it differs, or a comment.

SMILES | CCT chaperon mod | gsp agonist | uPA surface inh | gsp antag | TSHR antag | Mm-Cpn inhibitor
CCOCCn1ccc2c(OCC(=O)Nc3ccc(OC)c(OC)c3)cccc2c1=O | -1.8 | -23.2%[15.4 µM] | -2.5% | 35.5µM* | -28.8 | -3.3%
CN(C)S(=O)(=O)Oc1cccc(C(=O)Nc2cccc(Cl)c2)c1 | -1.7 | -29.8% | -10.3% | 28.2µM* | -5.6 | 2.3%
COc1ccccc1OCC(=O)N/N=C1\CCc2ccccc21 | -34.0* | 0.6% | 5.5% | 10.0% | 1.0 | 1.8%
CCn1c(CCC(N)=O)nnc1SCC(=O)c1cc(C)n(C2CC2)c1C | -1.6 | 16.9% | 6.8% | -16.1% | 2.7 | 0.0%
COc1cccc(NC(=O)C2CCN(S(=O)(=O)c3ccc4c(c3)CC(C)N4C(C)=O)CC2)c1 (centres undefined) | -0.9 | ? | -5.3% | ? | -3.5 | 3.4%
CC(C)C1N=C(c2ccc3c(c2)OCO3)CC(c2ccccc2O)N1 (centres undefined) | -0.9 | 8.5% | 10µM* | -4.2% | -10.6 | -6.8%
CC1=CC(c2ccccc2)n2nc(N)nc2N1 (centres undefined) | -86.9* | 12.5% | -0.9% | -5.7% | nt | nt
COc1ccc(-c2ccc3c(c2)S(=O)(=O)c2cccc(C(=O)N4CCN(c5ccccn5)CC4)c2C3=O)cc1OC | -31.9* | ? | nt | nt | nt | nt
CCc1nnc(NC(=O)CSc2nccn2-c2cccc(C)c2)s1 | -1.5 | -1.8% | 14.6% | -7.2% | 2.5 | -2.2%
Cc1cccc(-c2cccc(NC(=O)C3CCCN(C(=O)c4csc(C)n4)C3)c2)c1 (centres undefined) | 1.6 | ? | ? | 35.5µM* | -4.7 | -0.2%
Cc1ccc(S(=O)(=O)/N=C2/NC(=O)/C(=C\c3cc(Br)cc(Br)c3O)S2)cc1 | 1.1 | ? | -18.2% | -14.7% | -99.8* | -7.4%
O=C(Nc1ccncc1)C1CCN(S(=O)(=O)c2ccc(Cl)c(C(F)(F)F)c2)CC1 | -1.5 | -1.4% | 11.2µM* | -3.0% | 3.7 | 1.5%
COc1cc(OC)c2c(-c3cccc(-c4ccc(O)cc4)c3)cc(=O)oc2c1 | -0.1 | nt | ? | -0.1% | 23.0 | 1.9%
CCCCNC(=O)C1(C)CCCCN1C(=O)c1cncc(Br)c1 (centres undefined) | -3.3 | nt | nt | nt | nt | nt
Cc1nc2ccc(S(=O)(=O)Nc3cc(-c4nc5cccnc5s4)ccc3C)cc2s1 | -18.7 | 39.0% | ? | 10.1% | -2.4 | -8.1%
CCOC(=O)c1cc(-c2cccnc2)nn1-c1ccccc1 | 0.7 | -7.1%[15.4 µM] | -10.1% | -4.4% | 8.7 | 1.0%
Cc1[nH]c2ccccc2c1CCNC(=O)CCC(=O)c1ccccc1 | 2.1 | -2.1%[15.4 µM] | -4.7% | -1.9% | -5.2 | -2.6%
CC(C)NC(=O)NC(=O)COC(=O)c1c2c(nc3ccccc13)CCC2 | -0.6 | -7.8%[15.4 µM] | -12.1% | -0.6% | -0.1 | 0.7%
Cc1cc(C(=O)CN2c3cccc4cccc(c34)S2(=O)=O)c(C)n1C | -1.1 | -67.4% | 2µM* | 15.9% | 11.5 | 0.3%
COc1ccc2c(c1OC)C(=O)N(c1ccc(F)cc1)C2 | -40.5* | 7.0% | -11.7% | 0.4% | 1.8 | -0.4%
CCN(CC)S(=O)(=O)c1cccc(NC(=O)c2cccc(S(=O)(=O)N3CCCC3)c2)c1 | -55.5* | -3.3%[15.4 µM] | -5.4% | -10.3% | -29.6 | -1.4%
COc1cccc(CNc2ncc(C(=O)Nc3cc(OC)c(OC)c(OC)c3)c(C)n2)c1 | -1.6 | -2.5% | 5.62µM* | -11.9% | -12.5 | -0.2%
COC(=O)C1CCN(c2nc3ccccc3nc2C(C#N)C(=O)OCC(C)C)CC1 (centres undefined) | -40.0* | ? | -1.8% | -5.7% | -5.5 | -0.4%
Cc1c(C(=O)NCc2c(F)cc(F)cc2F)oc2ccc(S(=O)(=O)N3CCOCC3)cc12 | 1.4 | 6.3%[15.4 µM] | nt | -12.4% | 3.7 | 0.0%
CC(C)NC(=O)/C(C#N)=C/c1cccc(NC(=O)c2ccccc2Cl)c1 | -2.2 | -6.4%[15.4 µM] | -6.2% | 7.5% | 2.7 | -3.1%
SMILES | CCT chaperon mod | gsp agonist | uPA surface inh | gsp antag | TSHR antag | Mm-Cpn inhibitor
COc1ccc(CNC(=O)CC2C[C@H](C(=O)N(C(C)C)C(C)C)[C@@]3(C)c4[nH]c5ccccc5c4CCN3C2=O)cc1OC (some centres undefined) | -46.7* | nt | 6.1% | 1.4% | -4.5 | -0.8%
Cc1ccc(C)n1-c1ccc(-c2nnc3n2CCCCC3)s1 | 2.4 | 31.6µM* | -13.0% | 9.7% | 10.5 | -25.5%
COC(=O)/C=C/COc1ccccc1[N+](=O)[O-] | -1.6 | 0.7% | 11.2µM* | 6.8% | 0.9 | 0.9%
O=C(NCCCN1CCOCC1)c1ccc(S(=O)(=O)N2CCOCC2)cc1 | -1.3 | -64.2% | -11.4% | 1.8% | 0.0 | -0.3%
COC(=O)C1CCCN1S(=O)(=O)c1ccc2ccccc2c1 (centres undefined) | 2.7 | -7.8% | nt | -42.5% | -77.6* | 1.0%
CC(C)OCCCNc1nc(-c2ccccc2)nc2ccccc12 | -2.3 | 9.8% | ? | ? | 6.2 | -11.6%
O=C1C=CC(=O)N1CCCCCCCCCCN1C(=O)C=CC1=O | -1.9 | 8.9% | -7.7% | 35.5µM* | nt | nt
CN1CCN(c2nc3c(c(=O)n(C)c(=O)n3C)n2Cc2cccc3ccccc23)CC1 | -4.3 | 25.1µM* | 6.7% | 2.5% | 13.1 | 1.2%
CN1N=C(N)c2cn(C3OC(COP(=O)(O)O)C(O)C3O)c3ncnc1c23 (centres undefined) | -3.0 | ? | -11.9% | -4.1% | nt | nt
CC1CCN(C(=O)CSc2ccc(-c3cccc([N+](=O)[O-])c3)nn2)CC1 | -2.4 | 8.5%[15.4 µM] | 0.1% | 28.2µM* | -14.8 | 0.1%
c1ccc(-c2cnc(-c3ccccc3)nn2)cc1 | -0.4 | nt | ? | 7.3% | nt | nt
COc1ccc(Nc2nc(-c3cccs3)cs2)c(OC)c1 | -0.9 | -28.4% | 2.4% | -11.8% | -4.7 | -12.6%
O=C(O)CC/C(=N/Nc1ccc([N+](=O)[O-])cc1)C(=O)O | -5.0 | -63.3% | 1.1% | 9.4% | 13.6 | 0.3%
O=C(Nc1cccc(C(=O)NC2CC2)c1)c1ccc(Cl)c(S(=O)(=O)N2CCOCC2)c1 | 0.0 | 3.4% | 11.1% | -9.9% | -2.0 | -2.2%
COc1ccc(-c2cccc(-c3cc(=O)oc4cc(OC)cc(OC)c34)c2)cc1 | 0.4 | nt | 0.794µM* | 4.9% | 1.7 | -0.7%
CC(=O)N1CCc2cc3nc(C)cc(C)c3cc21 | -3.6 | -22.5% | -6.1% | 2.2% | 14.7 | -0.2%
